Results filed as inconclusive are left out. Values without a mark were called inactive. Calls of active or inactive are those of the source. Calls follow the shape of the dose curve; as a rule, active = well fitted inhibition curve with a large enough effect in the signal ratio, with a control signal flat (not every such curve was filed as active); inconclusive = small, poorly fitted or top-dose-only effect, or effect the other way, or a change in a side signal; inactive = flat fitted curve, though single readings scatter; the % refers to the signal ratio.
Target: Glucocorticoid receptor (Homo sapiens) (UniProt P04150)
Sequence (P04150 whole entry, looked up): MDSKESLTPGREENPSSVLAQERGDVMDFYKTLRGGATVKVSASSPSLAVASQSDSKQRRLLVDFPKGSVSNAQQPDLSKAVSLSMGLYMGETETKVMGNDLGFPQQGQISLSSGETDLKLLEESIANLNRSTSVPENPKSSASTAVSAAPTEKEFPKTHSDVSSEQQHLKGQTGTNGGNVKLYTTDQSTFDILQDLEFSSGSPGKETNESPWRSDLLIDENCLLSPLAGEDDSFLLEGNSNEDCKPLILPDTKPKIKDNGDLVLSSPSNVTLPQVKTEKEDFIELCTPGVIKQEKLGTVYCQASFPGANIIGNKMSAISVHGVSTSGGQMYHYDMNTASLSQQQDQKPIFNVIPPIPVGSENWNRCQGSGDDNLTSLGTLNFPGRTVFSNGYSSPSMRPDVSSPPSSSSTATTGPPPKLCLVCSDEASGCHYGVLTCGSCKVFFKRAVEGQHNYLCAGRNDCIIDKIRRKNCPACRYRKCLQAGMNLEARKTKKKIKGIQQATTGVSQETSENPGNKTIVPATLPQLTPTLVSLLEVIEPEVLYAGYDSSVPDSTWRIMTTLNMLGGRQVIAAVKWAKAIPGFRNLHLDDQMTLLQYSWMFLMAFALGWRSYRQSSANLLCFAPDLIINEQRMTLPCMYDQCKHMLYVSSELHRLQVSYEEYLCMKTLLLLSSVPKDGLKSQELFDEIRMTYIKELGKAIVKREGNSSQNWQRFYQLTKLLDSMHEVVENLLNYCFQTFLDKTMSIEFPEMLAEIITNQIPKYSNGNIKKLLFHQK
Experiment: qHTS assay for small molecule antagonists of glucocorticoid receptor signaling (AID 588533)
Details: HeLa MMTV-bla, GRE beta-lactamase ratio, antagonist mode, 18 h; series mostly up to 76.8 µM; activity change, negative = inhibition: at the top concentration
Source text: NIH Chemical Genomics Center [NCGC] U.S. Environmental Protection Agency [EPA] National Institutes of Environmental Health Sciences [NIEHS] National Toxicology Program [NTP] NCGC Assay Overview The Glucocorticoid receptor (GR), a nuclear receptor subfamily member and its natural ligands includes […] etc. The GR is a validated drug target for inflammation. GR ligands such as dexamethasone are clinically available as anti-inflammatory drugs. Glucocorticoids implicate a role in carbohydrate, protein and lipid metabolisms and programmed cell death. They are also a component of many chemotherapy regimens for the treatment of leukemias, lymphomas, and myelomas because of their role in the induction of apoptosis.
NCGC Assay Protocol Summary Using a beta-lactamase reporter-gene under control of glucocorticoid response element (GRE), a cell-based assay [CellSensor MMTV-bla HeLa cell line assay developed by Invitrogen] was used to measure GR ligands signaling. CellSensor MMTV-bla HeLa cells were used with assay medium containing 1% charcoal/dextran treated FBS, 0.1 mM NEAA, 1 mM sodium pyruvate and 25mM HEPES. The assay was performed in clear bottom black Greiner 1536-well plates. Library compounds were measured for their ability to inhibit the reporter gene activity. Compounds were screened in a titration series in 1536-well format. […] Data was normalized relative to Dexamethasone control (2 nM, 100%), and DMSO only wells (basal, 0%). Concentration-response titration points for each compound were fitted to the Hill equation yielding concentrations of half-maximal inhibition (IC50) and maximal response (efficacy) values. qHTS protocol for GR beta-lactamase assay in antagonist mode [Step] [Parameter] [Value] [Description] 1. Reagent; 5 uL; 1500 cells/well 2. Incubation; 37 C for 3-5 hrs 3. Compounds; 23 nL; 0.59 nM to 92 uM 4. […] Agonist (Stimulator); 1uL; Dexamethasone at 2 nM (final) concentration 6. Incubation; 37 C for 18 hrs 7. Detection reagent; 1 uL of CCF4-dye 8. Incubation; RT for 2 hrs 9. Detection; Fluorescence; Envision plate reader
% is scaled to controls: 0 for no effect and ±100 for the full control effect.

Compound | activity change, negative = inhibition | Potency
CC(C)Cc1ccc(C(C)C(=O)O)cc1 (configuration not stated) | 5.55% | –
NCCS(=O)(=O)O | 4.97% | –
O=C(CCCN1CCC(O)(c2ccc(Cl)cc2)CC1)c1ccc(F)cc1 | -2.3% | –
CC(COc1ccccc1)N(CCCl)Cc1ccccc1 (configuration not stated) | -3.46% | –
Cn1c(=O)c2c(ncn2C)n(C)c1=O | – | inactive
CN(C)CCOC(c1ccccc1)c1ccccc1 | -0.736% | –
COc1ccc2c(c1)c(CC(=O)O)c(C)n2C(=O)c1ccc(Cl)cc1 | – | inactive
COc1ccc2[nH]cc(CCNC(C)=O)c2c1 | – | inactive
CCOC(=O)C(C)(C)Oc1ccc(Cl)cc1 | 18.9% | –
CC(C)NCC(O)c1ccc(O)c(O)c1 (configuration not stated) | – | inactive
Cn1cnc2c1c(=O)[nH]c(=O)n2C | -1.97% | –
CC(C)(Oc1ccc(C2CC2(Cl)Cl)cc1)C(=O)O (configuration not stated) | -14.6% | –
O=C(c1ccc(OCCN2CCCCC2)cc1)c1c(-c2ccc(O)cc2)sc2cc(O)ccc12 | – | 39.8 µM (active)
O=c1[nH]cc(F)c(=O)[nH]1 | 0.366% | –
CCC1(c2ccccc2)C(=O)NCNC1=O | – | inactive
Cc1cn([C@H]2C[C@H](N=[N+]=[N-])[C@@H](CO)O2)c(=O)[nH]c1=O | – | inactive
NS(=O)(=O)c1cc2c(cc1Cl)NCNS2(=O)=O | – | inactive

Reference: PubChem BioAssay (NCATS)
